Records with an inconclusive call do not appear. A call without a number means that no potency is given here. The source made the active and inactive calls. The call rests on the fitted dose curve; in most records, active means well fitted inhibition curve with a large enough effect; inconclusive means small, poorly fitted or top-dose-only effect; inactive means flat fitted curve, though single readings scatter.
test system: astro; experiment: Drug repurposing screens with cells derived from glioblastoma tumor samples (AID 1345199); conditions: viability, ATP luminescence, 48 h; series mostly up to 45.9 µM; further: nearly all actives have a fitted effect of over 40% in size
Method: CD133+ cells were isolated from GBM patient biopsies and cultured as neurospheres. Neurospheres from four patients were used to screen the NCATS pharmaceutical collection (NPC) library of approved drugs and bioactive compounds. […] The neurospheres were incubated with drugs for 48 hours in 1536-well format, then assayed with an ATP content cell viability assay. […] These hits were cherry picked to confirm activity in the four original GBM lines screened plus three other slower growing GMB lines (unable to yield enough cells for a full primary screen). Variable activities of the confirmed primary hits in the different GBM patient lines were observed. The patient line 206 responded to the greatest number of compounds and line 923 responded to the least amount of active compounds.
Potency means the concentration at half of the fitted maximal effect.

| SMILES | Potency |
| --- | --- |
| CCNC(=O)N1CCN(CCCC(c2ccc(F)cc2)c2ccc(F)cc2)CC1 | inactive |
| CN(C)CCN(Cc1cccs1)c1ccccn1 | inactive |
| CN/C(=C\[N+](=O)[O-])NCCSCc1ccc(CN(C)C)o1 | inactive |
| CN1C[C@H](C(=O)N[C@]2(C)O[C@@]3(O)[C@@H]4CCCN4C(=O)[C@H](Cc4ccccc4)N3C2=O)C[C@@H]2c3cccc4[nH]cc(c34)C[C@H]21 | inactive |
| COCCOC(=O)C1=C(C)NC(C)=C(C(=O)OC(C)C)C1c1cccc([N+](=O)[O-])c1 (stereo not given) | inactive |
| COc1ccc2c(c1OC)C(=O)O[C@@H]2[C@H]1c2c(cc3c(c2OC)OCO3)CCN1C | inactive |
| Cc1nc2ccccn2c(=O)c1CCN1CCC(C(=O)c2ccc(F)cc2)CC1 | inactive |
| CN(C)CC[C@@H](c1ccc(Br)cc1)c1ccccn1 | inactive |
| CCOC(=O)c1cnc2c(cnn2CC)c1NN=C(C)C | inactive |
| O=C1CC2(CCCC2)CC(=O)N1CCCCN1CCN(c2ncccn2)CC1 | inactive |
| CCCOc1ccccc1-c1nc2n[nH]nc2c(=O)[nH]1 | inactive |
| CCc1c(C)[nH]c2c1C(=O)C(CN1CCOCC1)CC2 (stereo not given) | inactive |
| CCCN(CCC)CCc1cccc2c1CC(=O)N2 | inactive |
| CC1=NS(=O)(=O)c2cc(Cl)ccc2N1 | inactive |
| C[C@@H](O)[C@H]1C(=O)N2C(C(=O)O)=C(SCCN=CN)C[C@H]12 | inactive |
| NC(N)=NC(=O)Cc1c(Cl)cccc1Cl | inactive |
| C[N+](C)(C)CCCCCCCCCC[N+](C)(C)C | inactive |
| COc1ccc(CN(CCN(C)C)c2ccccn2)cc1 | inactive |
| NC/C=C/C(=O)O | inactive |
| O=C(O)CN(CCN(CC(=O)O)CC(=O)O)CCN(CC(=O)O)CC(=O)O | inactive |

| SMILES | Potency |
| --- | --- |
| c1cnc(N2CCN(Cc3ccc4c(c3)OCO4)CC2)nc1 | inactive |
| CC(=O)OCC1=C(C(=O)O)N2C(=O)[C@@H](NC(=O)Cc3cccs3)[C@H]2SC1 | inactive |
| CN(C)[C@@H]1C(=O)C(C(N)=O)=C(O)[C@@]2(O)C(=O)C3=C(O)c4c(O)ccc(Cl)c4[C@@H](O)[C@H]3C[C@@H]12 | inactive |
| Nc1c2c(nc3ccccc13)CCCC2O (stereo not given) | inactive |
| Cc1nc2sccn2c(=O)c1CCN1CCC(=C(c2ccc(F)cc2)c2ccc(F)cc2)CC1 | 20 µM (active) |
| CNC1(C)C2CCC(C2)C1(C)C (stereo not given) | inactive |
| O=C(O)CN(CCOCCOCCN(CC(=O)O)CC(=O)O)CC(=O)O | inactive |
| C(=C\c1ccccc1)/CN1CCN(C(c2ccccc2)c2ccccc2)CC1 | inactive |
| CC(C)COCC(CN(Cc1ccccc1)c1ccccc1)N1CCCC1 (stereo not given) | 35.5 µM (active) |
| C[n+]1cc2c3c(ccc2c2ccc4cc5c(cc4c21)OCO5)OCO3 | 4.47 µM (active) |
| CCN(CC)CCCN(c1ccccc1)C1Cc2ccccc2C1 | 12.6 µM (active) |
| O=C(CCCN1CCC(O)(c2cccc(C(F)(F)F)c2)CC1)c1ccc(F)cc1 | inactive |
| N[C@@H](COP(=O)(O)O)C(=O)O | inactive |
| C#CCN(C)CCCOc1ccc(Cl)cc1Cl | inactive |
| CCN(CC)CCOCCOC(=O)C1(c2ccccc2)CCCC1 | 35.5 µM (active) |
| C[C@H](CS)C(=O)N1CCC[C@H]1C(=O)O | inactive |
| Brc1c(NC2=NCCN2)ccc2nccnc12 | inactive |
| NC(=O)c1ncn([C@@H]2O[C@H](CO)[C@@H](O)[C@H]2O)c1O | inactive |
| CC(=O)[C@@]1(O)CC[C@H]2[C@@H]3CCC4=CC(=O)CC[C@]4(C)[C@H]3CC[C@@]21C | inactive |
| CC(C)(C)c1ccc(C(=O)CCCN2CCC(OC(c3ccccc3)c3ccccc3)CC2)cc1 | 12.6 µM (active) |

— PubChem BioAssay (NCATS)
